In PMC12670160, “A drug-repurposing screen of FDA- and EMA-approved drugs identifies two NF-κB inhibitors active against eumycetoma” (Journal of Antimicrobial Chemotherapy, 2025):
Counter-ions that a name gives are not always drawn. Like-named read-outs stand apart in the source and are kept apart here. Out of some 5,300 compounds screened, about 130 (2.5%) showed an effect of 50% or more. Shown is part of a subset that was picked to be rich in strong results. Peptide text beside a SMILES is read from it. * marks the point of attachment. PhAc = O=C(Cc1ccccc1)*

Test system: M. mycetomatis strain mm55
Details: primary screen, metabolic activity vs growth control, 96 h, 2 µM, inhibitor
[1] = Madurella mycetomatis metabolic activity at 2µM (%)

Row | SMILES | % viability | % viability [1]
1 | CC1C[C@H]2[C@@H]3CCC4=CC(=O)C=C[C@]4(C)[C@@]3(Cl)[C@@H](O)C[C@]2(C)[C@@]1(O)C(=O)CO (stereo partly drawn) [ONC0000301, beclomethasone] | 73.26% | 
2 | Nc1ncnc2c1ncn2[C@H]1CC[C@@H](CO)O1 [ONC0003689, 23dideoxyadenosine] | 49.81% | 
3 | O=C1OC2(c3cc(I)c(O)c(I)c3Oc3c2cc(I)c(O)c3I)c2c(Cl)c(Cl)c(Cl)c(Cl)c21 [ONC0002983, rosebengallactone] |  | 60.55%
4 | CC1(C)Oc2ccc(C#N)cc2[C@@H](OC2=CC(=O)CC2)[C@@H]1O [ONC0003452, pco 400] | 40.31% | 
5 | CSc1ccccc1Nc1nc(N2CCNCC2)nc2c(NCC3CC3)ncnc12.Cl [ONC0001097, khkin1 hydrochloride] | 76.94% | 
6 | CCCCCCCCCCCCOS(=O)(=O)O [ONC0004120, dodecylsulfate] |  | 112%
7 | CN[C@@H](C)C(=O)N[C@H]1CCCC[C@H]2CCC(C(=O)N[C@@H](c3ccccc3)c3cn(CCCCc4ccc(CCCCn5cc([C@@H](NC(=O)[C@@H]6CC[C@@H]7CCCC[C@H](NC(=O)[C@H](C)NC)C(=O)N76)c6ccccc6)nn5)cc4)nn3)N2C1=O (stereo partly drawn) [ONC0003931, sm164] | 63.69% | 
8 | COc1ccc(CCO[C@@H]2CCCC[C@H]2N2CC[C@@H](O)C2)cc1OC [ONC0001796, vernakalant hydrochloride] | 98.02% | 
9 | CCCC[P+](CCCC)(CCCC)Cc1ccc(NC(=O)[C@H](Cc2ccc3ccccc3c2)N=C(NC2CCCCC2)NC2CCCCC2)cc1 [ONC0000223, win64338] | 62.1% | 
10 | Oc1c(Br)cc(Br)c2cccnc12 [Broxyquinoline] | 5.699% | 
11 | CC(=O)N(O)[C@@H]1c2cc(C#N)ccc2OC(C)(C)[C@H]1O [ONC0004430, y26763] | 123.9% | 
12 | N[C@@H]1CON=C1O [ONC0000314, cycloserine d] | 88.4% | 
13 | CC(C)c1ccc2c(c1)CC[C@H]1[C@](C)(CN)CCC[C@]21C [ONC0000210, lylamine] | 63.87% | 
14 | CC(=O)N1CCN(c2ccc(OCC3COC(Cn4ccnc4)(c4ccc(Cl)cc4Cl)O3)cc2)CC1 (stereo not drawn) [Ketoconazole] | 1.788% | 
15 | COCCn1c2c([n+](Cc3cnccn3)c1C)C(=O)c1ccccc1C2=O [ONC0001046, ym155] | 83.36% | 
16 | Cc1cccc(OCC(O)CNC(C)(C)C)c1C (stereo not drawn) [ONC0002362, xibenolol] | 46.41% | 
17 | COc1ccccc1N1CCN(CCN2C(=O)CC3(CCCC3)CC2=O)CC1 [ONC0002563, bmy7378] | 52.22% | 
18 | CCC(C)n1ncn(-c2ccc(N3CCN(c4ccc(OCC5COC(Cn6cncn6)(c6ccc(Cl)cc6Cl)O5)cc4)CC3)cc2)c1=O (stereo not drawn) [Itraconazole hydrochloride] | 4.9% | 
19 | C[C@H](N[C@@H](CCc1ccccc1)C(=O)O)C(=O)N1CCC[C@H]1C(=O)O [ONC0003897, enalaprilat] | 70.49% | 
20 | Nc1ncnc2c1ncn2[C@@H]1O[C@H](CO)C[C@H]1O [ONC0003004, cordycepin] | 108% | 

Row | SMILES | % viability | % viability [1]
21 | CCC(=O)O[C@@H](OP(=O)(CCCCc1ccccc1)CC(=O)N1C[C@H](C2CCCCC2)C[C@H]1C(=O)O)C(C)C (stereo partly drawn) [ONC0005007, fosinopril sodium monopril] | 152.1% | 
22 | COC(=O)c1ccccc1O [ONC0003750, methylsalicylate] | 102.4% | 
23 | N=C(N)N=Nc1ccc(NNC(=N)S)cc1 [ONC0002980, ambazone] | 75.31% | 
24 | O=P(O)(O)C(O)(Cc1cnc2ccccn12)P(=O)(O)O [ONC0000278, minodronic acid hydrate] | 88.21% | 
25 | C=CC(=O)[O-].[Na+] [ONC0002646, sodium acrylate] | 77.54% | 
26 | COc1cc(N2CCN(C(C)=O)CC2)ccc1Nc1ncc(Cl)c(Nc2ccc(N3CCN(C(C)=O)CC3)cc2OC)n1 [ONC0003574, krca0008] | 122% | 
27 | CC1(C)Oc2ccc(C#N)cc2[C@@H](N2CCCC2=O)[C@@H]1O.CC1(C)Oc2ccc(C#N)cc2[C@H](N2CCCC2=O)[C@H]1O [ONC0001708, levcromakalim] | 57.98% | 
28 | CC(C)(C)NC[C@H](O)COc1cccc2c1CCCC2=O [ONC0002946, levobunolol] | 70.13% | 
29 | CCOC(=O)[C@H](CCc1ccccc1)N[C@@H](C)C(=O)N1CCC[C@H]1C(=O)O [ONC0000561, enalapril maleate] | 109.8% | 
30 | N[C@@H]1C[C@H]1c1ccccc1 (racemic) [ONC0000562, tranylcypromine sulfate] | 104.4% | 
31 | CC1(C)[C@@H](OC(=O)CCC(=O)O)CC[C@]2(C)[C@H]3C(=O)C=C4[C@@H]5C[C@@](C)(C(=O)O)CC[C@]5(C)CC[C@@]4(C)[C@]3(C)CC[C@@H]12 [ONC0000604, carbenoxolone sodium] | 49.18% | 
32 | O=c1[nH]c(=O)c2[nH]c(=O)[nH]c2[nH]1 [ONC0003522, uricacid] | 130.7% | 
33 | CCN1CCC(n2cc(CNc3cc(Cl)c4ncc(C#N)c(Nc5ccc(F)c(Cl)c5)c4c3)nn2)CC1 [ONC0002075, cot inhibitor2] | 82.04% | 
34 | CCCCCCCCCCC(CO)CCCCCCCC (stereo not drawn) [ONC0003687, 2octyldodecan1ol] | 64.53% | 
35 | CCCCC(CC)CNC(=N)NC(=N)NCCCCCCNC(=N)NC(=N)NCC(CC)CCCC (stereo not drawn) [Alexidine dihydrochloride] | 2.643% | 
36 | CCOC(=O)CNC(=O)[C@@H]1CCCN1C(=O)Cc1ccccc1 [ONC0001144, omberacetam] (PhAc-Pro-Gly-OEt) | 45.25% | 
37 | CC(C)(C)NC[C@@H](O)COc1cccc2c1CCCC2=O [ONC0002849, levobunolol] | 116.9% | 
38 | CCCN(CCC)CCc1ccc(OC)c(OCCc2ccccc2)c1 [ONC0000866, ne100] | 62.29% | 
39 | NC(CC(F)C(=O)O)C(=O)O (stereo not drawn) [ONC0003677, 4fluorodlglutamic acid] | 63.49% | 
40 | COc1ccc(/C=C2\CCCN=C2c2cccnc2)c(OC)c1 [ONC0001889, gts21] | 72.7% | 

Row | SMILES | % viability | % viability [1]
41 | CC(NC(=O)CCc1nc(=O)c2ccccc2[nH]1)c1ccccc1 (stereo not drawn) [ONC0005174, me0328] | 117.9% | 
42 | O=C(CCCN1CCC(n2c(O)nc3ccccc32)CC1)c1ccc(F)cc1 [ONC0002014, benperidol] | 79.93% | 
43 | CC[C@@H]([C@H](C)O)n1ncn(-c2ccc(N3CCN(c4ccc(OC[C@@H]5CO[C@@](Cn6cncn6)(c6ccc(F)cc6F)C5)cc4)CC3)cc2)c1=O [Posaconazole] | 0.7626% | 
44 | CC1(C)[C@@H](O)CC[C@]2(C)[C@H]3C(=O)C=C4[C@@H]5C[C@@](C)(C(=O)O)CC[C@]5(C)CC[C@@]4(C)[C@]3(C)CC[C@@H]12 [ONC0003205, enoxolone] | 101.1% | 
45 | CCN(CC)S(=O)(=O)c1ccc(C(=O)O)cc1 [ONC0004305, etebenecid] | 97.53% | 
46 | Oc1c(Cl)cc(Cl)c2cccnc12 [ONC0002821, chloroxine] | 92.76% | 
47 | C[C@@H]1O[C@@]2(CS1)CN1CCC2CC1.C[C@H]1O[C@]2(CS1)CN1CCC2CC1.Cl [ONC0002680, cevimeline] | 67.14% | 
48 | COC(=O)c1cc(OC)c2c(c1-c1c(C(=O)OC)cc(OC)c3c1OCO3)OCO2 [ONC0003333, bifendate] | 41.54% | 
49 | CN(C)c1ccc(/C=C2\CCCN=C2c2cccnc2)cc1 [ONC0002266, dmabanabaseine] | 49.52% | 
50 | CCCCCCCCCCCCCCCC(=O)OC1C(SC)OC(C(NC(=O)C2CC(CCC)CN2C)C(C)Cl)C(O)C1O (stereo not drawn) [ONC0004643, clindamycin palmitate hcl] | 84.71% | 
51 | O=c1[nH]cnc2c1ncn2[C@H]1CC[C@@H](CO)O1 [ONC0004781, didanosine videx] | 107% | 
52 | COc1ccccc1CC(=N)N1C[C@@H]2C(=O)CCC(c3ccccc3)(c3ccccc3)[C@@H]2C1 [ONC0001413, rp67580] | 48.12% | 
53 | N#Cc1cnc2cnc(NCc3cccnc3)cc2c1Nc1ccc(F)c(Cl)c1 [ONC0001337, tcs7006] | 78.74% | 
54 | COC(=O)c1cc(OC)c2c(c1-c1c(CO)cc(OC)c3c1OCO3)OCO2 [ONC0002187, bicyclol] | 70.1% | 
55 | Oc1c(I)cc(I)c2cccnc12 [ONC0000463, iodoquinol] | 67.55% | 
56 | CC(C)=CCC/C(C)=C/CC/C(C)=C/C=C/C(C)=C/C(=O)O [ONC0000885, peretinoin] | 65.8% | 
57 | CC(C)N1CCN(c2ccc(OC[C@@H]3CO[C@@](Cn4cncn4)(c4ccc(Cl)cc4Cl)O3)cc2)CC1 [ONC0002390, terconazole] | 66.82% | 
58 | N#Cc1cnc2c(Cl)cc(NCc3cn(CCN4CCCCCC4)nn3)cc2c1Nc1ccc(F)c(Cl)c1 [ONC0000779, cot inhibitor1] | 49.03% | 
59 | CC(=O)O[C@@H]1CC[C@@]2(C)[C@@H](CC[C@]3(C)[C@@H]2C(=O)C=C2[C@@H]4[C@@H](C)[C@H](C)CC[C@]4(C)CC[C@]23C)[C@@]1(C)C(=O)O [ONC0002083, akba] | 67.6% | 
60 | O=C(O)c1ccc(OCCn2ccnc2)cc1 [ONC0003331, dazoxiben] | 112.5% | 
